In PubChem BioAssay (EPA / NIEHS):
Active and inactive are the calls of the source. The calls were made as follows: active = hit-call score of the fitted dose curve at least 0.9, where 1 is the maximum; inactive = score below 0.9.

Columns and labels:
[1] = ATG_AP_1_CIS: Attagene CIS-FACTORIAL HepG2 Assay for human Activator Protein 1 (AP-1) (AID 2282931); settings: HepG2 Attagene cis-factorial AP-1 reporter mRNA; actives raise or lower the signal
Summary of the method: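 Multiplexed HepG2 reporter assay, 24 h dosing. mRNA induction detected by RT-PCR plus capillary electrophoresis. Activity fitted in both directions against DMSO.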

[2] = ATG_AP_2_CIS: Attagene CIS-FACTORIAL HepG2 Assay for human Activator Protein 2 (AP-2) (AID 2282932); settings: HepG2 AP-2 cis-reporter, Attagene transcription factor profiling; actives raise or lower the signal
Summary of the method: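 HepG2, transient MRTU transfection, cis-regulated reporters; 24 h compound exposure; RNA isolated, RT-PCR, 6-FAM labelling, HpaI digest, CE fluorescence. DMSO = negative control/baseline, bidirectional fit.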

[3] = ATG_BRE_CIS: Attagene CIS-FACTORIAL HepG2 Assay for human Bone Morphogenetic Protein (BMP) Response Element (BRE) (AID 2282933); settings: HepG2 BMP response element reporter, Attagene transcription factor profiling; actives raise or lower the signal
Summary of the method: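 A HepG2 multiplex reporter system measured inducible reporter mRNA 24 h post-dosing. Detection: RT-PCR, 6-FAM primer extension, HpaI digestion, capillary electrophoresis. Activity fitted bidirectionally relative to DMSO.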

[4] = ATG_E_Box_CIS: Attagene CIS-FACTORIAL HepG2 Assay for human Enhancer Box (E-box) (AID 2282936); settings: HepG2 E-box cis-reporter transcription, actives raise or lower the signal
Summary of the method: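 Cells: HepG2 (human liver), transient MRTU transfection. Exposure 24 h. RNA → oligo(dT) RT → PCR → 6-FAM label → HpaI → CE. Activity fitted both directions relative to DMSO.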

[5] = ATG_M_61_CIS: Attagene CIS-FACTORIAL HepG2 Assay for M61 Transcription Factor (Internal Marker) (AID 2282937); settings: HepG2 Attagene CIS-FACTORIAL M61 internal marker reporter; actives raise or lower the signal
Summary of the method: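 Endogenous transcription factor activity in HepG2 is read through transiently transfected cis-element reporter units. After 24 h dosing, RNA undergoes reverse transcription, PCR and primer extension with 6-FAM before capillary electrophoresis; DMSO-referenced bidirectional fit.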

[6] = ATG_EGR_CIS: Attagene CIS-FACTORIAL HepG2 Assay for human Early Growth Response 1 (EGR1) (AID 2282938); settings: HepG2 Attagene CIS-FACTORIAL EGR reporter mRNA; actives raise or lower the signal
Summary of the method: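 Activity is taken as induction or loss of reporter mRNA versus DMSO, fitted bidirectionally. Transcripts from cis-regulated reporter units in transiently transfected HepG2 were measured after 24 h by RT-PCR with capillary electrophoresis.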

[7] = ATG_ERE_CIS: Attagene CIS-FACTORIAL HepG2 Assay for Estrogen Response Element (ERE) (AID 2282940); settings: HepG2 ERE cis-reporter, Attagene RNA transcript; actives raise or lower the signal
Summary of the method: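 Human liver cells (HepG2) bearing transiently transfected, promoter-regulated reporter units were exposed 24 h. Reporter mRNA induction was detected by capillary electrophoresis of labelled RT-PCR products and fitted bidirectionally to DMSO.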

[8] = ATG_Ets_CIS: Attagene CIS-FACTORIAL HepG2 Assay for human Erythroblast Transformation Specific (ETS) (AID 2282941); settings: HepG2 ETS cis-reporter transcription, actives raise or lower the signal
Summary of the method: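 Human HepG2 hepatoma cells were transiently transfected with promoter-driven reporter constructs and treated for 24 hours. Reporter transcripts were quantified by RT-PCR with fluorescent primer extension; bidirectional curve fitting used DMSO as reference.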

[9] = target: Hepatocyte nuclear factor 3-beta (Homo sapiens) (UniProt Q9Y261); assay: ATG_FoxA2_CIS: Attagene CIS-FACTORIAL HepG2 Assay for human Forkhead box A2 (FOXA2) (AID 2282942); settings: HepG2 cis-reporter transcription factor activity, 24 h; actives raise or lower the signal
Summary of the method: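 Reporter transcript induction is measured by fluorescence after capillary electrophoresis of RT-PCR products from HepG2 cells exposed 24 h. Cis-regulated reporter units report endogenous factor activity; curves fitted both directions against DMSO.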

[10] = ATG_FoxO_CIS: Attagene CIS-FACTORIAL HepG2 Assay for human Forkhead box O (FoxO) (AID 2282943); settings: HepG2 Attagene cis-reporter, FoxO element, mRNA; actives raise or lower the signal
Summary of the method: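 Endogenous transcription factor activity read from multiplexed cis-promoter reporter transcripts in transiently transfected HepG2, 24 h after dosing. Reporter RNA measured via RT-PCR plus capillary electrophoresis of FAM-labeled products; gain or loss relative to DMSO.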

[11] = ATG_GATA_CIS: Attagene CIS-FACTORIAL HepG2 Assay for human GATA Binding Protein (AID 2282944); settings: HepG2 GATA cis-element reporter, Attagene multiplex mRNA; actives raise or lower the signal
Summary of the method: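 Transfected cis-reporter HepG2 cells were treated with chemicals for 24 hours. Total RNA was then converted to cDNA, amplified with reporter-specific primers and analysed by fluorescent capillary electrophoresis, using DMSO-treated wells as baseline.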

[12] = ATG_GLI_CIS: Attagene CIS-FACTORIAL HepG2 Assay for human Zinc Finger Protein GLI1 (AID 2282945); settings: HepG2, Attagene cis-factorial reporter mRNA, GLI element; actives raise or lower the signal
Summary of the method: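 Bidirectional curve fits relative to DMSO, using reporter mRNA levels from RT-PCR plus capillary electrophoresis. Cells were HepG2 transiently carrying cis-regulated reporter constructs, harvested 24 h after dosing.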

[13] = target: Bile acid receptor (Homo sapiens) (UniProt Q96RI1); assay: ATG_IR1_CIS: Attagene CIS-FACTORIAL HepG2 Assay for human Nuclear Receptor Subfamily 1 Group H Member 4 (NR1H4), IR1 submotif (AID 2282946); settings: IR1 reporter transcription, actives raise or lower the signal
Summary of the method: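 Cells (human HepG2) carry transiently transfected cis-promoter reporter transcription units. Compounds are incubated 24 h, total RNA is reverse-transcribed and amplified, and labelled fragments are resolved by capillary electrophoresis. Curves use DMSO as baseline.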

[14] = ATG_GRE_CIS: Attagene CIS-FACTORIAL HepG2 Assay for human Glucocorticoid Response Elements (GRE) (AID 2282947); settings: HepG2 GRE cis-reporter, Attagene multiplex mRNA; actives raise or lower the signal
Summary of the method: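 Transient MRTU transfection of human HepG2 liver cells; cis-regulated reporters report endogenous factors. 24 h dosing → RNA isolation → RT-PCR → 6-FAM primer extension → HpaI cut → CE fragment analysis. Bidirectional fit, DMSO negative control.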

[15] = ATG_ISRE_CIS: Attagene CIS-FACTORIAL HepG2 Assay for human Interferon Regulatory Factor 1 (IRF1) binding to an Interferon-Stimulated Response Element (ISRE) (AID 2282948); settings: HepG2 ISRE cis-reporter (Attagene), mRNA transcription readout; actives raise or lower the signal
Summary of the method: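 Cell-based cis-reporter assay; HepG2; 24 h exposure; reporter mRNA by RT-PCR plus capillary electrophoresis fluorescence; activity in either direction scored relative to DMSO.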

[16] = ATG_M_06_CIS: Attagene CIS-FACTORIAL HepG2 Assay for M06 Transcription Factor (Internal Marker) (AID 2282950); settings: HepG2 Attagene CIS-FACTORIAL M06 internal marker reporter; actives raise or lower the signal
Summary of the method: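 Cells (HepG2, transiently carrying cis-driven reporter units) receive chemical for 24 h before RNA isolation. Reporter cDNA is PCR-amplified, FAM-labelled by primer extension, HpaI-digested and sized on a capillary analyser.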

[17] = target: Transcription factor E2F1 (Homo sapiens) (UniProt Q01094); assay: ATG_E2F_CIS: Attagene CIS-FACTORIAL HepG2 Assay for human E2F Transcription Factor 1 (AID 2282935); settings: HepG2 Attagene cis-reporter, E2F reporter RNA transcripts; actives raise or lower the signal
Summary of the method: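 Cis-element reporter mRNA induction in transiently transfected HepG2, 24 h exposure. Activity fitted in both directions relative to DMSO negative control.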

[18] = ATG_M_19_CIS: Attagene CIS-FACTORIAL HepG2 Assay for M19 Transcription Factor (Internal Marker) (AID 2282939); settings: HepG2 Attagene CIS-FACTORIAL M19 internal marker reporter; actives raise or lower the signal
Summary of the method: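 Chemical-treated HepG2 (24 h) with MRTU constructs; reporter transcripts detected by fluorescent RT-PCR fragment analysis on capillary electrophoresis. Internal background marker, DMSO as baseline.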

[19] = ATG_M_32_CIS: Attagene CIS-FACTORIAL HepG2 Assay for M32 Transcription Factor (Internal Marker) (AID 2282949); settings: HepG2 Attagene cis-factorial M32 reporter, mRNA; actives raise or lower the signal;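 also: background control marker of the multiplexed CIS panel rather than a real target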
Summary of the method: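 HepG2 cells transiently transfected with multiplexed cis-regulated reporter units, dosed 24 h. Reporter mRNA quantified by RT-PCR, 6-FAM labelling, HpaI digestion and capillary electrophoresis; bidirectional fit vs DMSO.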

Sequence of Transcription factor E2F1 (Homo sapiens) (Q01094 whole entry, looked up): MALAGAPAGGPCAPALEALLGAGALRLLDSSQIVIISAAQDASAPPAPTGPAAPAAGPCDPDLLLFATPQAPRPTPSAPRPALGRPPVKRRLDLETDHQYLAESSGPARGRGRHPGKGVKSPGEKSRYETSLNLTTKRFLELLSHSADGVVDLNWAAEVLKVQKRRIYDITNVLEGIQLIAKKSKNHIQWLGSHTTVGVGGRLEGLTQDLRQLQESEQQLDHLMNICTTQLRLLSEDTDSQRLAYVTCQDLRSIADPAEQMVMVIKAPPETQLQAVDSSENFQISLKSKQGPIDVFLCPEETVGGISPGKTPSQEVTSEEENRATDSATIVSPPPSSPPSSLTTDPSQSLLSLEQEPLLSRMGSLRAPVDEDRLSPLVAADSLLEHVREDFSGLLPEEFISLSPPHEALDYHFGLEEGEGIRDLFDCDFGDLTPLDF
Sequence of Hepatocyte nuclear factor 3-beta (Homo sapiens) (Q9Y261 whole entry, looked up): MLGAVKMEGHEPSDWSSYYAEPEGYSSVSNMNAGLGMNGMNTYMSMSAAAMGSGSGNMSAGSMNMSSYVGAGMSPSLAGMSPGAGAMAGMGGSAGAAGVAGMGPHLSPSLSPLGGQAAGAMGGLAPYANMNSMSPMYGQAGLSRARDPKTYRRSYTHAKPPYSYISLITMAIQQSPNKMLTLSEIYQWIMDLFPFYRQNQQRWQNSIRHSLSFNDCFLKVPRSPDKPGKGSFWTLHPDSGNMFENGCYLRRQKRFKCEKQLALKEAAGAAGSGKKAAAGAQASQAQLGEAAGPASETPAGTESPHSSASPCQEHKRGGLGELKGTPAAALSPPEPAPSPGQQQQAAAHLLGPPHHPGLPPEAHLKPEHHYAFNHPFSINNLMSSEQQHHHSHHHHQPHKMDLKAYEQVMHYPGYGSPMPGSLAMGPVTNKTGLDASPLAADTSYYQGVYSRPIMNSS
Sequence of Bile acid receptor (Homo sapiens) (Q96RI1 whole entry, looked up, the tested form may be a part): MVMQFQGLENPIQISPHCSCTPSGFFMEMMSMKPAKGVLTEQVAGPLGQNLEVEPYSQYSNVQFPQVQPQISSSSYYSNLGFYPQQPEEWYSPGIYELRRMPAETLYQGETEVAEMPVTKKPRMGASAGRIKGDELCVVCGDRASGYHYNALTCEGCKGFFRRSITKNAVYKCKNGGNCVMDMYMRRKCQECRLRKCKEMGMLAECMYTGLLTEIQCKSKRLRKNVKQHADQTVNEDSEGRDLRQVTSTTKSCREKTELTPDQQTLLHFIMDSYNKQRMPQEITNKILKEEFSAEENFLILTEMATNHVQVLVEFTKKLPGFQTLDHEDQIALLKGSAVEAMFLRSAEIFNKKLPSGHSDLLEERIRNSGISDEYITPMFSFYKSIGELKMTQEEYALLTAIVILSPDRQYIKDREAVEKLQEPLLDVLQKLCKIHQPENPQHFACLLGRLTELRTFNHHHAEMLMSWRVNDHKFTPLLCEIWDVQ

Structure (SMILES): OC(Cc1ccccc1Cl)(Cn1[nH]cnc1=S)C1(Cl)CC1 (stereo unspecified)
- AC50 [1]: 53 µM (active)
- outcome [2]: inactive
- outcome [3]: inactive
- outcome [4]: inactive
- outcome [5]: inactive
- outcome [6]: inactive
- AC50 [7]: 7.38 µM (active)
- outcome [8]: inactive
- outcome [9]: inactive
- outcome [10]: inactive
- outcome [11]: inactive
- outcome [12]: inactive
- outcome [13]: inactive
- outcome [14]: inactive
- AC50 [15]: 100 µM (active)
- outcome [16]: inactive

Structure (SMILES): COc1ccc(N)cc1
- outcome [1]: inactive
- outcome [2]: inactive
- outcome [3]: inactive
- outcome [17]: inactive
- outcome [4]: inactive
- outcome [5]: inactive
- outcome [6]: inactive
- outcome [18]: inactive
- outcome [8]: inactive
- outcome [9]: inactive
- outcome [10]: inactive
- outcome [11]: inactive
- outcome [12]: inactive
- outcome [14]: inactive
- outcome [15]: inactive
- outcome [19]: inactive
- outcome [16]: inactive

Structure (SMILES): CC(c1ccccc1)(c1ccc(O)cc1)c1ccc(O)cc1
- AC50 [1]: 7.98 µM (active)
- outcome [2]: inactive
- outcome [3]: inactive
- outcome [17]: inactive
- AC50 [4]: 16.9 µM (active)
- outcome [5]: inactive
- AC50 [7]: 0.181 µM (active)
- AC50 [8]: 20.1 µM (active)
- outcome [9]: inactive
- outcome [10]: inactive
- outcome [11]: inactive
- outcome [12]: inactive
- AC50 [13]: 15.6 µM (active)
- outcome [14]: inactive
- AC50 [15]: 19.3 µM (active)
- outcome [19]: inactive
- outcome [16]: inactive

Structure (SMILES): CC(C)(C)c1ccccc1O
- AC50 [1]: 75.5 µM (active)
- outcome [2]: inactive
- outcome [3]: inactive
- outcome [17]: inactive
- outcome [4]: inactive
- AC50 [6]: 156 µM (active)
- outcome [18]: inactive
- outcome [8]: inactive
- outcome [9]: inactive
- outcome [10]: inactive
- outcome [11]: inactive
- outcome [12]: inactive
- outcome [14]: inactive
- outcome [15]: inactive
- AC50 [19]: 170 µM (active)
- outcome [16]: inactive

Structure (SMILES): O=[N+]([O-])c1c2ccccc2cc2ccccc12
- outcome [1]: inactive
- outcome [2]: inactive
- outcome [3]: inactive
- outcome [17]: inactive
- outcome [5]: inactive
- outcome [6]: inactive
- outcome [18]: inactive
- AC50 [7]: 7.14 µM (active)
- outcome [8]: inactive
- outcome [9]: inactive
- outcome [10]: inactive
- outcome [11]: inactive
- outcome [12]: inactive
- outcome [14]: inactive
- outcome [15]: inactive
- outcome [19]: inactive
- outcome [16]: inactive

Structure (SMILES): CC[N+](CC)(CC)CC
- outcome [1]: inactive
- outcome [2]: inactive
- outcome [3]: inactive
- outcome [4]: inactive
- outcome [5]: inactive
- outcome [18]: inactive
- outcome [8]: inactive
- outcome [9]: inactive
- outcome [10]: inactive
- outcome [11]: inactive
- outcome [12]: inactive
- outcome [14]: inactive
- outcome [15]: inactive
- outcome [19]: inactive
- outcome [16]: inactive

Structure (SMILES): CCOP(=O)(OCC)SCCSCC
- outcome [1]: inactive
- outcome [2]: inactive
- outcome [3]: inactive
- outcome [17]: inactive
- outcome [4]: inactive
- outcome [5]: inactive
- outcome [18]: inactive
- outcome [7]: inactive
- outcome [8]: inactive
- outcome [9]: inactive
- outcome [10]: inactive
- outcome [11]: inactive
- outcome [12]: inactive
- outcome [15]: inactive
- outcome [19]: inactive
- outcome [16]: inactive

Structure (SMILES): O=[N+]([O-])c1ccccc1O
- outcome [1]: inactive
- outcome [2]: inactive
- outcome [3]: inactive
- outcome [17]: inactive
- outcome [4]: inactive
- outcome [5]: inactive
- outcome [6]: inactive
- outcome [18]: inactive
- outcome [8]: inactive
- outcome [9]: inactive
- outcome [10]: inactive
- outcome [11]: inactive
- outcome [12]: inactive
- outcome [14]: inactive
- outcome [15]: inactive
- outcome [19]: inactive
- outcome [16]: inactive
